In ChEMBL document CHEMBL4513216, “Probing the Open Global Health Chemical Diversity Library for Multistage-Active Starting Points for Next-Generation Antimalarials” (ACS Infect Dis, 2020):
Out of some 65,000 compounds screened, about 2,100 (3.2%) showed an effect of 50% or more. The median lay at about -52%. The sample holds strong results, similar compounds and a random draw of the others, so the mix is not that of the screen.

system: Plasmodium falciparum; experiment: Screen against P. falciparum Asexual Blood Stage (ABS), at 5uM; type: functional, Dd2; settings: tested at 5 uM

| Compound | INHIBITION [%] |
| --- | --- |
| CC1CCCCN1CCNC(=O)c1ccn(-c2cccc(F)c2)n1 (centres undefined) | 64.3 |
| Cc1cnn(CC(C)NCc2ccc(OCC(N)=O)cc2)c1 (centres undefined) | -49.9 |
| CC(C)(C)n1nc(C2CC2)cc1C(=O)NC1CCN(CC(N)=O)CC1 | -56.9 |
| O=C(O)[C@@H]1CN(C(=O)Cc2ccccc2Cl)C[C@H]1C1CC1 | -94 |
| CN1CCN(S(=O)(=O)c2cccc(F)c2)c2cnccc21 | 13.2 |
| CCN(C)C1COC2(CCN(C(=O)c3ccc(Cl)cc3)CC2)C1 (centres undefined) | 2.64 |
| c1ccc2c(c1)CN(c1ncnc3c1CCNC3)CCO2 | 65.9 |
| COc1ccc(NC(=O)c2nc3ccccc3n(C)c2=O)cc1OC | -33.5 |
| Cc1nn(C)c(N(C)C)c1CNC1CCc2c(F)cccc21 (centres undefined) | -24.9 |
| Cc1ccsc1C(Cc1ccccc1)NC(=O)CNC(=O)C1CC1 (centres undefined) | 69.9 |
| Brc1ccc(-c2nnc(CN(Cc3cccs3)CC3CCCO3)o2)s1 (centres undefined) | -45.2 |
| CO[C@H]1CCN(Cc2ccoc2)C[C@@H]1Cc1ccccc1 | 67.3 |
| O=C(NCC(=O)N1CCCc2ccccc21)c1c(O)cc(F)cc1F | -115 |
| c1cncc(-c2ccc3c(c2)CCC32CCN(Cc3nccs3)CC2)c1 | 49.1 |
| COc1ccc2[nH]cc(-c3ccnc(N4CCC(C)CC4)n3)c2c1 | -172 |
| Cc1cc(N(C)CCN(C)C2CCCC2)n2nc(C)cc2n1 | 55.7 |
| Cc1c(NC(=O)c2ncn[nH]2)cccc1C(=O)NC(C)(C)C | -21 |
| Cc1ccccc1SC1CCN(C(=O)CCCS(N)(=O)=O)CC1 | -124 |
| Cn1ccnc1SCCNC1CCN(c2ncccn2)CC1 | -11.4 |
| O[C@@H]1CC(CNCC2CC2)(COc2cccnc2)C[C@@H]1O (some centres undefined) | -24.8 |
| CN1CCN(C2CCN(CCOc3cccc(Cl)c3)CC2)C1=O | -9.24 |
| CN1CCN(CCNC(=O)C(OC2CCCC2)c2ccccc2)CC1 (centres undefined) | 39.2 |
| CCN1CCO[C@@H]2CN(S(=O)(=O)c3cccs3)CC[C@@H]2C1 | 40.2 |
| O=C(N1CCOCC1)[C@@]12CCO[C@@H]1CCN(Cc1cccc(F)c1)C2 | -26.7 |
| CN(C)C(=O)C1CCCN(C(=O)c2ccccc2-n2cc(CN)cn2)C1 (centres undefined) | 25.8 |
| NCC1CCCCN1C(=O)Cc1ccc(F)c(F)c1 (centres undefined) | 9.77 |

| Compound | INHIBITION [%] |
| --- | --- |
| CCN(CC)c1ccc2ccc(C(=O)NC3CC3)cn12 | -34.9 |
| Cc1c(Cl)c(C(=O)NN2CCOCC2)nn1C | -48.6 |
| CCCn1nc2c(cc1=O)CN(c1ncnc3ccsc13)CC2 | -43 |
| O=C(c1ccsc1)N1C[C@@H]2OCCN(CCN3CCCC3)[C@@H]2C1 | -116 |
| Cc1cc(C(N)=O)nc(C2(C)CCCN2Cc2cnn(C)c2C)n1 (centres undefined) | -80.5 |
| Cc1ccc(C(=O)NCc2ccnc(N3CCN(C)CC3)c2)cn1 | -38.9 |
| CN(C)CC1CSCCCN1S(=O)(=O)Cc1cccc(F)c1 (centres undefined) | 58.6 |
| COc1ccc(C(O)CN2CC(n3cc(C)cn3)C2)cc1 (centres undefined) | 22 |
| FC(F)(F)c1cccc(C2(CNCc3ccncc3)CCOCC2)c1 | 51 |
| Cc1nn(CCO)c(C)c1CNC1CCC(C)(C)c2ccccc21 (centres undefined) | 69.2 |
| CN1CCN(Cc2cn3c(n2)CN(C(=O)N2CCOCC2)CC3)CC1 | -121 |
| CCc1ccc(CN(C)C(=O)C(c2ccccc2F)N(C)C)nc1 (centres undefined) | -0.644 |
| Cc1ccc(C(CNCc2cccn2C)N2CCOCC2)s1 (centres undefined) | -38.5 |
| CC(C)[C@H](NS(C)(=O)=O)C(=O)NCc1cc(-c2ccco2)nn1C | -141 |
| CC(C)(C)c1nnc(CN2CCCC(Cn3cncn3)C2)o1 (centres undefined) | -204 |
| CCC(Nc1nc(CCN)nc2ccccc12)c1cc(C)ccn1 (centres undefined) | -22 |
| O=C(NCCc1ccn(-c2ccccc2)n1)N1CCCC(CO)C1 (centres undefined) | -78.9 |
| Cc1nn(C)cc1CN1CCN(CC2(c3ccccc3)CC2)CC1 | 67.2 |
| NC(=O)c1ccccc1Oc1cccc(C2CCCNC2)n1 (centres undefined) | 55.8 |
| Cn1ccc(CN2CCCC23CCN(Cc2ccccc2F)CC3)n1 | 0.737 |
| Cc1cc(C(=O)N(CCN(C)C)Cc2ccc(Cl)cc2)no1 | 53.4 |
| Cc1ccc(CNCC2Cn3nnc(-c4cnn(C)c4)c3CO2)o1 (centres undefined) | -32.4 |
| CC(C(=O)N1CCc2sccc2C1)N1CCCN(C2CC2)CC1 (centres undefined) | 22.7 |
| N[C@H]1CN(S(=O)(=O)c2cccnc2)C[C@@H]1C1CC1 | -59.9 |
| CNc1cc(C)nc(N2C[C@@H](C(=O)O)[C@H](C3CC3)C2)n1 | -75.5 |
| O=C(Cc1ccccn1)N1CCc2c(O)nc(-c3cnccn3)nc2C1 | -157 |

| Compound | INHIBITION [%] |
| --- | --- |
| CC(C)(C)CC(=O)N1CCC(c2nn(CCN)c3nccnc23)C1 (centres undefined) | -94.3 |
| CCn1cc2c(n1)CN(Cc1ccc(F)cc1)CC2COCC1CC1 (centres undefined) | -38.3 |
| Cn1cnnc1C1CCN(C(=O)c2cc3c(s2)CCCC3)CC1 | -21.6 |
| Cc1nn(C)c(N2CCOCC2)c1CNCc1ccc2c(c1)OCO2 | 64.5 |
| Cc1cc(C(=O)N2CCc3nc(N4CCOCC4)nc(C)c3C2)c(C)o1 | -39.6 |
| CSCCc1ccc(NC(=O)NCc2ccnc(N(C)C)c2)cc1 | -46.2 |
| COc1cc(C)sc1C(=O)NCCNc1ccccc1 | 18.7 |
| CCC(CNC1CCN(C(C)=O)CC1)Oc1cccc(C)c1 (centres undefined) | 53.2 |
| CCN1CCCC(O)(CN(C)Cc2c(C)nn(C)c2C)C1 (centres undefined) | -105 |
| CCn1cnnc1C1CCN(C(=O)c2cnn(C(C)(C)C)c2)CC1 | -133 |
| CN(C)CC(C)(O)CNC(=O)Nc1sc2ccccc2c1Cl (centres undefined) | 63.2 |
| CC(CNC(=O)c1cc(Cl)ccc1F)N1CCCC1 (centres undefined) | 12.4 |
| FC(F)(F)CCc1ccnc(NC2CCC(n3cnnc3)CC2)n1 (centres undefined) | -54.2 |
| Cc1cc2c(=O)n3c(nc2s1)CCN(Cc1[nH]cnc1C)CC3 | -96.3 |
| O=C(N1CCN(CCO)CC1)C1(O)Cc2ccccc2C1 | -1.26 |
| Cc1ccc(N2CCC3(CCCN(C(=O)c4cccnc4)C3)C2)nn1 (centres undefined) | -0.21 |
| Cc1ccc(S(=O)(=O)N2Cc3c(CN(C)C)nn(C)c3C2)cc1 | 42.8 |
| COc1ccccc1C(NCc1ccc(SC)cc1)c1nccn1C (centres undefined) | 69.7 |
| Cc1ccc(C)c(OC2CCN(C(=O)CNc3ccccc3Cl)CC2)c1 | -76.6 |
| Cc1noc(C(C)C)c1C(=O)NCCCN1CCCCCC1=O | -62.4 |
| COCc1nc(C(=O)N2CCCC(n3ccnc3)C2)cs1 (centres undefined) | -141 |
| Cc1ccc(NC(=O)CC2NC(N3CCc4ccccc43)=NC2=O)cc1 (centres undefined) | -135 |
| Cc1ccc(S(=O)(=O)N2CCN(C)c3ccncc32)cc1F | 61.6 |
| COc1cc2c(cc1CNC(=O)C(C)n1ccnc1C(C)C)CCC2 (centres undefined) | 60.2 |
| CCN(CC)S(=O)(=O)N1C[C@@H](O)[C@H](Oc2cccc(F)c2)C1 | -6.79 |
| COc1cc(F)c(NC(=O)N(C)Cc2cc(C)on2)cc1F | -69.1 |

| Compound | INHIBITION [%] |
| --- | --- |
| O=C(NCCN1CCOCC1)C(OC1CCCC1)c1ccccc1 (centres undefined) | -78 |
| c1ccc2sc(N3CCC4(CCCN4Cc4ncc[nH]4)CC3)nc2c1 | 20.4 |
| O=C1CC2(CCCCN2C(=O)c2ccco2)CN1c1cccnc1 (centres undefined) | -138 |
| COc1ccccc1C1(C(=O)NCCN2CCCCC2)CCOCC1 | -35.3 |
| CSCCCN1C[C@H](NC(=O)c2ccc(CO)cc2)[C@@H](C2CC2)C1 | 17.3 |
| Cc1cc(C2CCCN(CCc3ccc4c(c3)CCO4)C2)n[nH]1 (centres undefined) | -25.4 |
| CC(NCCN1CCC(N(C)C)CC1)c1ccc(F)cc1N(C)C (centres undefined) | 58.1 |
| c1ccc(COC[C@H]2CC[C@H]3[C@H](CCN3Cc3ccccn3)O2)nc1 | -2.2 |
| Clc1cc(CN2CCCC(Cn3cncn3)C2)c2ncccc2c1 (centres undefined) | 39.2 |
| Cc1ccccc1C1(CNCc2cnc(N3CCOCC3)nc2)CC1 | 50.8 |
| CCOc1ccc(Cl)cc1C1CCCCN1 (centres undefined) | 68.8 |
| CC(C)(C(=O)NCC1CCN(Cc2ccccn2)C1)c1ccccc1 (centres undefined) | 40.4 |
| Cc1cnccc1NCCNC1CCSCC1 | -40.9 |
| CN1CCN(c2ccc(Cl)cc2NC(=O)c2ccco2)CC1 | 42 |
| COCCN1CCC(CNCc2c[nH]nc2C(C)(C)C)CC1 | -130 |
| CN(Cc1ccco1)[C@@H]1CN(Cc2ccco2)[C@@H]2CCCO[C@H]12 | 11.7 |
| CCN(Cc1ccccn1)Cc1cc(Cl)ccc1OC | -28.3 |
| O=C(C(CNCc1ccccn1)c1ccccc1)N1CCOCC1 (centres undefined) | -29.2 |
| COc1ccc(CN2CCCN(C(=O)C(C)n3ccnc3)CC2)cc1 (centres undefined) | 63.1 |
| Cc1cc(-c2cnc(NC3CCCC3)nc2-c2ccoc2C)on1 | -65.8 |
| CN(C)S(=O)(=O)N1CC[C@]2(O)CCN(Cc3cccc(C#N)c3)C[C@@H]2C1 | -58.1 |
| c1ccc(CCNC2CCc3ncnn3C2)nc1 (centres undefined) | -209 |
| Cc1ccc(C(=O)N2CCCC(c3cc(C(F)(F)F)[nH]n3)C2)o1 (centres undefined) | -50.8 |
| CN(C)C(=O)CN1CCCC2(CCN(c3ccsc3)C2=O)C1 (centres undefined) | -78.3 |
| CCn1c(CN(C)Cc2cnc(C)s2)nc2cc(F)ccc21 | -16.6 |
| CN1C(=O)CC(c2ccccc2)C12CCN(CC1CC1)CC2 (centres undefined) | 16.7 |
